Experimental findings from PubChem BioAssay are described below.

Several values for one entry are separate records, joined by “and”; a condition that tells them apart may be missing. Identical values can stand only once. Activity calls are given as the source filed them.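 Rule for the calls, unless noted: active = normalized viability below 100% at a tested concentration; inactive = the rest.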

Experiment [1] relates to Hepatitis C virus NS3 helicase. The experiment can be described thus: HCV NS3 helicase inhibitors, primary screen, biochemical, fluorescence polarization, LOPAC1280 library (AID 687035; in the data active = inhibition above about 37%). The settings on record: Purified HCV NS3 helicase, Cy5-dT15 ssDNA binding fluorescence polarization; stronger effect = higher value; concentration not given here.
Experiment [2] is described as follows: Cy5 fluorescence quenching or enhancement artefacts, artefact control for HCV NS3 helicase inhibitor project, biochemical, LOPAC1280 (AID 687037; call rule not given here). To be noted: Cy5-DNA-NS3h complex fluorescence interference counterscreen.
Experiment [3] concerns Aerobactin synthetase IucA (Klebsiella pneumoniae). The experiment can be described thus: IucA aerobactin synthetase inhibitors, biochemical, Tocris library, absorbance (AID 1345561; call rule not given here;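 note: 100% = enzyme without compound and 0% = no enzyme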). The settings on record: purified IucA enzyme assay, absorbance (OD) read-out; stronger effect = lower value;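 tested at 8 µM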.
The nature of experiment [4]: sensitizers of A549 cells to miR-34 induction, primary screen, imaging, A549 dox-inducible miR-34, nuclei and caspase counts (AID 1347080;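 active = compounds whose cell count with miR-34 switched on is under 0.7 times the count with it off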). The settings on record: A549 miR-34 inducible, Hoechst nuclei count, 48 h.
A short description of experiment [5]: modifiers of HSF1 nuclear foci, imaging, Selleck Cancer Library (AID 1347162; in the data active = plate-normalised HSF1 focus index below about 0.46). The settings on record: human cells, at 10 µM; SSMD: measured here: HSF1 foci SSMD mean; cell count: measured here: cell number; plate-normalised HSF1 focus index: stronger effect = lower value.
Experiment [6] in a line: viability rescue of complex I mutant cybrids, primary screen, cell-based, galactose medium, ATP luminescence (AID 1645843;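 active = z-score of at least 1.8 in each of two replicates, scored against plate mean and spread of sample wells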;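 note: positive z means more ATP and so rescue of galactose-driven cybrid death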). The settings on record: complex I mutant cybrid cells, 72 h, stronger effect = higher value.
Experiment [7] in a line: circadian clock period modulators, cell-based, LOPAC library, luminescence reporter (AID 2774; call rule not given here;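 note: values are relative to mean of DMSO wells on each plate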). The settings on record: circadian reporter cells, at 7 µM, actives lie on both sides.
Experiment [8] is described as follows: hESC survival regulators, cell-based (AID 493140; call rule not given here;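 note: cells exposed to compounds for four days before counting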). To be noted: human embryonic stem cell survival screen; stronger effect = higher value.
The nature of experiment [9]: inhibitors of Cryptococcus chitosan production, flow cytometry, Cibacron Brilliant Red staining (AID 1347148; call rule not given here;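 note: compound exposure lasted three days at 37 degrees C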). The settings on record: Cryptococcus neoformans chitosan, stronger effect = lower value; at 10 µM unless noted.
Experiment [10] can be described thus: phospholipid biosynthesis inhibitors in animal cells, primary screen, cell-based, LOPAC library, screen 4 (AID 1347384; call rule not given here). The settings on record: phospholipid biosynthesis inhibition screen, at 10 µM.
A short description of experiment [11]: survival rescue of mitochondrial mutant cells in low glucose, primary screen, MELAS cybrids, Rieske KO mouse fibroblasts, CellTiter-Glo (AID 1508586;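 active = mean z-score across replicates of 1.96 or higher in either the MELAS or the Rieske mutant cell line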;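 note: z relative to plate mean and SD of compound and empty wells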).
The nature of experiment [12]: ovarian cancer cell viability with rucaparib, profiling panel, oncology-focused library, rucaparib conditional (AID 1508598). To be noted: patient-derived ovarian cancer cells, CellTiter-Glo viability, 144 h, stronger effect = lower value.
The mark [13] stands for this setting: stronger effect = lower value, cell number ratio, induced over uninduced.
Where [14] appears, read: measured here: relative caspase fold change +Dox/-Dox.
[15] abbreviates: measured here: total cells with miR-34 induction, stronger effect = lower value.
[16] abbreviates: measured here: total cells without miR-34 induction.

As for `CCOC(=O)C(C)Oc1cccc2c(=O)n(CC(=O)Nc3ccc4c(c3)OCCO4)ccc12` (stereo unspecified), in experiment [1], the inhibition is -3% (inactive). The fluorescence ratio (interference) in [2] was 1 (inactive). In [3], the remaining activity was 96.6% (inactive). Also, the fold change in experiment [4] (setting [13]) is 0.916 (inactive) and 0.854 (inactive); in experiment [4] (setting [14]) it was 0.783 and 1.31. Also, the cell count in [4] (setting [15]) is 8970 and 6830; in experiment [4] (setting [16]), 9800 and 8000; in experiment [5], 6920. The compound further displayed an SSMD in experiment [5] of 0.942. Further, the plate-normalised HSF1 focus index in experiment [5] is 1.06 (inactive). In experiment [6], the z-score is 0.675 (inactive) and 0.45 (inactive).

`Oc1cc(O)cc(/C=C/c2ccc(O)c(O)c2)c1`: in experiment [7], the period change is -0.07 h (inactive). For the same compound, in experiment [8], the survival is 27.6 (inactive). The inhibition in experiment [1] was -6% (inactive). Moreover, the fluorescence ratio (interference) in experiment [2] is 0.9 (inactive). The remaining activity in [3] was 112% (inactive). In addition, the fold change in experiment [4] (setting [13]) is 1.12 (inactive) and 0.813 (inactive) and 0.863 (inactive); in experiment [4] (setting [14]), 0.772 and 1.12 and 0.797. The cell count in [4] (setting [15]) was 9320 and 2290 and 7210; in [4] (setting [16]), 8350 and 2810. For the same compound, the fold fluorescence in [9] is 4.54 [at 204.7 µM] (inactive). The compound was classed as inactive in experiment [10]. In experiment [6], the z-score is -1.24 (inactive) and -0.7 (inactive).

Regarding `O=C(O)Cc1cccc(OCCCN(Cc2cccc(C(F)(F)F)c2Cl)CC(c2ccccc2)c2ccccc2)c1`, the remaining activity in [3] is 110% (inactive). The fold change in experiment [4] (setting [13]) was 0.882 (inactive) and 1.33 (inactive); in experiment [4] (setting [14]) it was 0.748 and 1.3. Besides, the cell count in experiment [4] (setting [15]) is 7570 and 3160; in experiment [4] (setting [16]), 8580 and 2370; in [5], 6290. This compound also had an SSMD in experiment [5] of 0.414. Moreover, the plate-normalised HSF1 focus index in experiment [5] was 1.02 (inactive). The z-score in experiment [11] (MELAS cybrid survival, CellTiter-Glo 48 h, stronger effect = higher value) was -0.168 (inactive); in experiment [11] (Rieske KO mouse fibroblast survival, CellTiter-Glo 72 h), -0.731; in experiment [6] it was -0.7 (inactive). Besides, the viability in experiment [12] (at 0.000305 µM, OCI-C5x cells, with rucaparib 10 µM, 100% = cells with rucaparib alone) is 118% (inactive); in experiment [12] (at 0.000305 µM, OCI-C5x cells, without rucaparib), 117% (inactive); in experiment [12] (at 0.000305 µM, OCI-P5x cells, with rucaparib 20 µM, 100% = cells with rucaparib alone) it was 107% (inactive); in experiment [12] (at 0.000305 µM, OCI-P5x cells, without rucaparib), 111% (inactive); in [12] (at 0.00122 µM, OCI-C5x cells, with rucaparib 10 µM, 100% = cells with rucaparib alone) it was 118% (inactive); in experiment [12] (at 0.00122 µM, OCI-C5x cells, without rucaparib) it was 129% (inactive). Also, the viability was 108% (inactive) in [12] (at 0.00122 µM, OCI-P5x cells, with rucaparib 20 µM, 100% = cells with rucaparib alone); 95.8% (active) in [12] (at 0.00122 µM, OCI-P5x cells, without rucaparib); 115% (inactive) in experiment [12] (at 0.00488 µM, OCI-C5x cells, with rucaparib 10 µM, 100% = cells with rucaparib alone); 125% (inactive) in [12] (at 0.00488 µM, OCI-C5x cells, without rucaparib); 106% (inactive) in experiment [12] (at 0.00488 µM, OCI-P5x cells, with rucaparib 20 µM, 100% = cells with rucaparib alone); 108% (inactive) in experiment [12] (at 0.00488 µM, OCI-P5x cells, without rucaparib). In addition, the viability in experiment [12] (at 0.0195 µM, OCI-C5x cells, with rucaparib 10 µM, 100% = cells with rucaparib alone) was 113% (inactive); in [12] (at 0.0195 µM, OCI-C5x cells, without rucaparib), 125% (inactive); in [12] (at 0.0195 µM, OCI-P5x cells, with rucaparib 20 µM, 100% = cells with rucaparib alone), 101% (inactive); in experiment [12] (at 0.0195 µM, OCI-P5x cells, without rucaparib), 105% (inactive); in experiment [12] (at 0.0781 µM, OCI-C5x cells, with rucaparib 10 µM, 100% = cells with rucaparib alone), 114% (inactive); in experiment [12] (at 0.0781 µM, OCI-C5x cells, without rucaparib), 123% (inactive). In addition, the viability is 109% (inactive) in experiment [12] (at 0.0781 µM, OCI-P5x cells, with rucaparib 20 µM, 100% = cells with rucaparib alone); 103% (inactive) in [12] (at 0.0781 µM, OCI-P5x cells, without rucaparib); 114% (inactive) in [12] (at 0.313 µM, OCI-C5x cells, with rucaparib 10 µM, 100% = cells with rucaparib alone); 119% (inactive) in [12] (at 0.313 µM, OCI-C5x cells, without rucaparib); 93.8% (active) in experiment [12] (at 0.313 µM, OCI-P5x cells, with rucaparib 20 µM, 100% = cells with rucaparib alone); 96.5% (active) in experiment [12] (at 0.313 µM, OCI-P5x cells, without rucaparib). Also, the viability was 111% (inactive) in [12] (at 1.25 µM, OCI-C5x cells, with rucaparib 10 µM, 100% = cells with rucaparib alone); 114% (inactive) in experiment [12] (at 1.25 µM, OCI-C5x cells, without rucaparib); 96.5% (active) in [12] (at 1.25 µM, OCI-P5x cells, with rucaparib 20 µM, 100% = cells with rucaparib alone); 92.3% (active) in experiment [12] (at 1.25 µM, OCI-P5x cells, without rucaparib); 92.1% (active) in experiment [12] (at 5 µM, OCI-C5x cells, with rucaparib 10 µM, 100% = cells with rucaparib alone); 100% (inactive) in experiment [12] (at 5 µM, OCI-C5x cells, without rucaparib). In addition, the viability was 43.4% (active) in experiment [12] (at 5 µM, OCI-P5x cells, with rucaparib 20 µM, 100% = cells with rucaparib alone) and 87.5% (active) in experiment [12] (at 5 µM, OCI-P5x cells, without rucaparib).
